In all, about 5,500 compounds went through this assay and about 2,000 (36%) were called active. About 18% were inconclusive and are not listed. Cut-off read from the data, not from the text of the source: active = normalized growth mostly below about 0.91 (no sharp cut-off); inconclusive = no clear call, values can overlap the other calls; inactive = mostly above about 0.92. This is one part of the list.
Experiment: chemical genetic growth profiling, strain panel (AID 1159580);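 note: tested at 20 µM; growth read once vehicle control cultures reached saturation at 30 °C; 1 = growth at the plate median or of vehicle wells; lower values mean less growth of the strain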
Conditions: S. cerevisiae deletion strains, growth OD

Measured: normalized growth

C[C@](N)(Cc1ccc(O)cc1)C(=O)O
inactive: locus YAL021C, strain ccr4, hits give low values 1 | locus YAL026C, strain drs2, hits give low values 0.999 | locus YAL030W, strain snc1, hits give low values 0.998 | locus YBL061C, strain skt5, hits give low values 0.993 | locus YBR009C, strain hhf1, hits give low values 0.993 | locus YBR023C, strain chs3, hits give low values 0.996 | locus YBR171W, strain sec66, hits give low values 0.998 | locus YBR231C, strain swc5, hits give low values 1 | locus YBR279W, strain paf1, hits give low values 1 | locus YCL011C, strain gbp2, hits give low values 1 | locus YCL016C, strain dcc1, hits give low values 0.986 | locus YCL061C, strain MRC1, hits give low values 1 | locus YCL069W, strain vba3, hits give low values 0.997 | locus YCR088W, strain abp1, hits give low values 0.99 | locus YDL005C, strain med2, hits give low values 0.989 | locus YDL040C, strain nat1, hits give low values 0.991 | locus YDR001C, strain nth1, hits give low values 0.986 | locus YDR069C, strain doa4, hits give low values 1 | locus YDR137W, strain rgp1, hits give low values 0.991 | locus YDR159W, strain sac3, hits give low values 0.991 | locus YDR195W, strain ref2 0.971 | locus YDR297W, strain sur2, hits give low values 0.996 | locus YDR334W, strain swr1, hits give low values 0.997 | locus YDR335W, strain msn5, hits give low values 0.995 | locus YDR392W, strain spt3, hits give low values 0.923 | locus YEL003W, strain gim4, hits give low values 1 | locus YEL037C, strain rad23, hits give low values 0.999 | locus YEL061C, strain CIN8 (second series), hits give low values 0.992 | locus YER015W, strain faa2, hits give low values 1 | locus YER016W, strain bim1, hits give low values 0.993 | locus YER111C, strain swi4, hits give low values 1 | locus YER155C, strain BEM2 (second series), hits give low values 0.983 | locus YFR010W, strain ubp6, hits give low values 1 | locus YGL167C, strain pmr1, hits give low values 0.994 | locus YGL173C, strain kem1, hits give low values 1.01 | locus YGL227W, strain vid30, hits give low values 0.992 | locus YGL240W, strain doc1, hits give low values 1.01 | locus YGL253W, strain hxk2, hits give low values 0.999 | locus YHR013C, strain ard1, hits give low values 0.954 | locus YHR027C, strain rpn1, hits give low values 0.997 | locus YHR030C, strain SLT2, hits give low values 1.03 | locus YHR079C, strain IRE1, hits give low values 1.04 | locus YHR142W, strain chs7, hits give low values 1.01 | locus YJL092W, strain hpr5, hits give low values 0.998 | locus YJL095W, strain BCK1 (second series), hits give low values 0.997 | locus YJL095W, strain BCK1, hits give low values 1.05 | locus YJL115W, strain asf1, hits give low values 0.99 | locus YJL129C, strain trk1, hits give low values 1.01 | locus YJL154C, strain vps35, hits give low values 1 | locus YJL164C, strain tpk1, hits give low values 0.999 | locus YJL166W, strain qcr8, hits give low values 1 | locus YJL187C, strain SWE1, hits give low values 0.999 | locus YJR066W, strain TOR1, hits give low values 1.01 | locus YKL160W, strain elf1, hits give low values 1.01 | locus YKR026C, strain gcn3, hits give low values 0.98 | locus YKR091W, strain srl3, hits give low values 0.992 | locus YLL001W, strain dnm1, hits give low values 1.01 | locus YLL026W, hits give low values 0.996 | locus YLL041C, strain sdh2, hits give low values 0.997 | locus YLR027C, strain aat2, hits give low values 1 | locus YLR113W, strain HOG1, hits give low values 1.01 | locus YLR221C, strain rsa3, hits give low values 0.997 | locus YLR258W, strain gsy2, hits give low values 0.993 | locus YLR262C, strain YPT6 (second series), hits give low values 1.01 | locus YLR320W, strain mms22, hits give low values 1.01 | locus YLR342W, strain FKS1, hits give low values 0.998 | locus YLR357W, strain rsc2, hits give low values 0.982 | locus YLR370C, strain arc18, hits give low values 1 | locus YLR384C, strain iki3, hits give low values 0.994 | locus YML120C, strain ndi1, hits give low values 1.03 | locus YMR058W, strain fet3, hits give low values 1 | locus YMR125W, strain sto1, hits give low values 0.995 | locus YMR129W, hits give low values 0.986 | locus YMR205C, strain PFK2, hits give low values 0.984 | locus YMR231W, strain pep5, hits give low values 0.999 | locus YNL071W, strain lat1, hits give low values 1.01 | locus YNL183C, strain NPR1, hits give low values 1.02 | locus YNL209W, strain ssb2, hits give low values 1.01 | locus YNL248C, strain rpa49, hits give low values 1.02 | locus YNL322C, strain KRE1 (second series), hits give low values 0.986 | locus YNR049C, strain mso1, hits give low values 0.989 | locus YOR001W, strain rrp6, hits give low values 1 | locus YOR070C, strain gyp1, hits give low values 0.988 | locus YOR080W, strain dia2, hits give low values 0.99 | locus YOR083W, strain WHI5, hits give low values 1.01 | locus YOR106W, strain vam3, hits give low values 1 | locus YOR231W, strain MKK1, hits give low values 1.05 | locus YOR265W, strain rbl2, hits give low values 0.999 | locus YOR270C, strain vph1, hits give low values 1.01 | locus YOR290C, strain snf2, hits give low values 0.926 | locus YPL051W, strain arl3, hits give low values 1.01 | locus YPL078C, strain atp4, hits give low values 1.01 | locus YPL106C, strain sse1, hits give low values 0.993 | locus YPL240C, strain hsp82, hits give low values 1.01 | locus YPL256C, strain CLN2, hits give low values 1.05
